Assay outcomes (PubChem)
This is one part of a sample in which hits are shown more often than they occur.
D1 mod: D1 CRE-luciferase signal change, two-sided – cell-based, HEK293 D1, dopamine EC30, D1 allosteric modulator project, primary screen. D(1A) dopamine receptor (Homo sapiens), P21728. dopamine EC30 potentiation; actives deviate in either direction. B-score at 10 µM. 58,000 compounds, 5.9% hits. AID 641, 2007;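 active means luminescence count or its row- and column-corrected plate score outside the 99.7% band of the plate's sample wells, on either side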
hDAT+cocaine: changed hDAT dopamine uptake under cocaine IC80, either direction, primary screen, cocaine antagonist project, cell-based, LLC-PK1 hDAT, [14C]-dopamine uptake, MLSMR. Sodium-dependent dopamine transporter (Homo sapiens), Q01959. LLC-PK1 hDAT cells, [14C]-dopamine uptake with cocaine IC80; actives deviate in either direction. B-score at 10 µM. 110,000 compounds, 1.3% hits. AID 449768, 2010;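 active means Z score or B-score, a plate-position-corrected score, falls beyond the plate's 99.7% confidence bounds, in either direction; inactive means both scores lie inside the 99.7% bounds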
Target sequence (Q01959 whole entry, looked up): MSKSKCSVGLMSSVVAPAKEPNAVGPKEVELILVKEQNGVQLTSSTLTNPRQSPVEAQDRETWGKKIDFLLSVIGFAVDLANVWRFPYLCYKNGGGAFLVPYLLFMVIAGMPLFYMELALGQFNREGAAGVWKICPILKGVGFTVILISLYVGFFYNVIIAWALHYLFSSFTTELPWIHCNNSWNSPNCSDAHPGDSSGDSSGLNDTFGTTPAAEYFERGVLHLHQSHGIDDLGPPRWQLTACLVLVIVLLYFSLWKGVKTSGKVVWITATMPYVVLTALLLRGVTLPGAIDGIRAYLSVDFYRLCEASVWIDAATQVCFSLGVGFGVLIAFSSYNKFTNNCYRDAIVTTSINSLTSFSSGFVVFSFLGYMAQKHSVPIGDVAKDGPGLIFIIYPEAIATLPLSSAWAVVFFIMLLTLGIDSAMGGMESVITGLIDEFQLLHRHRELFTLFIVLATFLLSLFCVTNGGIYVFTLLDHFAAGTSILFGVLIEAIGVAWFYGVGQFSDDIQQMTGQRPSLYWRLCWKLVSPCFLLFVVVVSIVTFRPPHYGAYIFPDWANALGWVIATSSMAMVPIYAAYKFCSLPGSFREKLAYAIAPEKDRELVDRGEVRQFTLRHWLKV
JNK3 blocker: JNK3 kinase activity inhibitors, primary screen, biochemical, human, purified enzyme; inhibition, % at 8 µM; 60,000 compounds, 0.61% hits; AID 746, 2007; Mitogen-activated protein kinase 10 (Homo sapiens), P53779; HTS; in the data active means inhibition above about 17%
ROCK2 blocker: inhibitors of human ROCK2 kinase, primary screen, biochemical, high-throughput, luminescence; Rho-associated protein kinase 2 (Homo sapiens), O75116; purified ROCK2, Kinase-Glo ATP depletion luminescence; inhibition, % at 6 µM; 60,000 compounds, 0.35% hits; AID 604, 2007;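 active means inhibition above the screen-wide mean inhibition plus 3 SD, cut at about 18% in these data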
PKA inh: inhibitors of human PKA kinase activity, primary screen, biochemical, ATP-depletion luminescence, Kemptide substrate; cAMP-dependent protein kinase catalytic subunit alpha (Homo sapiens), P17612; inhibition, % at 6 µM; PKA Kemptide phosphorylation, Kinase-Glo ATP luminescence; AID 524, 2006; 65,000 compounds, 0.1% hits;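 active means inhibition above the screen-wide mean inhibition plus 3 SD, cut at about 21% in these data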
Each line names hits and unclear results; the compound was inactive in the other large screens.

Cc1ccc(C(=O)CCNc2ccc(Cl)cc2)o1	none (no result: D1 mod, JNK3 blocker, ROCK2 blocker, PKA inh)
CC(C)NC(=O)NC(=O)CSc1nnc(COc2ccccc2F)n1C(C)C1CC2CCC1C2 (configuration not stated)	hDAT+cocaine 2.6 (no result: D1 mod, JNK3 blocker, ROCK2 blocker, PKA inh)
CSC(=NC#N)N1CCN(c2ccccc2)CC1	none (no result: D1 mod, JNK3 blocker, ROCK2 blocker, PKA inh)
Cn1c(CN2CCOCC2)nnc1SCC(=O)NCCc1ccccc1	none
Cc1cc(Br)cc(C)c1NC(=S)NC(=O)CC(C)C	hDAT+cocaine -8 (no result: D1 mod, JNK3 blocker, ROCK2 blocker, PKA inh)
COc1ccc(N(CC(=O)NC2CCCC2)C(=O)Cn2nnc(-c3ccc(F)cc3)n2)cc1OC	none
CC(C)(C)c1csc(NC(=O)c2ccc(Cl)s2)n1	hDAT+cocaine -2.6
Cc1ccc(Cn2c(C3CCCN3c3nc(-c4cc(Cl)c(N)c(Cl)c4)cs3)nc3cc(Cl)c(Cl)cc32)cc1 (configuration not stated)	none (no result: D1 mod, JNK3 blocker, ROCK2 blocker, PKA inh)
CN(C)c1ccc(-c2ccncc2)cc1	ROCK2 blocker 19 (no result: hDAT+cocaine)
COc1cc(OC)c2ccc(=O)oc2c1C(CC(=O)N1CCOCC1)c1ccc(N(C)C)cc1 (configuration not stated)	none (no result: D1 mod, JNK3 blocker, ROCK2 blocker, PKA inh)
Oc1ccc2ccccc2c1C=Nc1cc(C(F)(F)F)ccc1N1CCCC1	none (no result: D1 mod, JNK3 blocker, ROCK2 blocker, PKA inh)
Cn1c(=O)[nH]c(=O)c2c1nc(Sc1nc3ccccc3s1)n2Cc1ccccc1	D1 mod 4
Cn1c(=O)c(=O)n(C)c2cc(S(=O)(=O)Nc3ccc4c(c3)OCCO4)ccc21	D1 mod -5.7
COc1ccc(NC(=O)c2ccco2)cc1NC(=O)c1cccs1	hDAT+cocaine 1.8
COc1ccc(C(=O)OCC(=O)NCc2ccco2)cc1OC	none
CCSc1nnc(-c2sc3nnc(-c4ccccc4)c(-c4ccccc4)c3c2N)o1	hDAT+cocaine 1.6 (no result: D1 mod, JNK3 blocker, ROCK2 blocker, PKA inh)
O=S(=O)(Nc1nc2ccccc2s1)c1ccc(Br)s1	hDAT+cocaine -3.9
O=c1/c(=C/c2ccccn2)sc2nc3ccccc3n12	D1 mod -3.8 (no result: hDAT+cocaine)
CSc1nc(-c2ccccc2)nc2c1COC(C)(C)C2	none
CCC(C)Nc1nc(OC(C(F)(F)F)C(F)(F)F)nc(OC(C(F)(F)F)C(F)(F)F)n1 (configuration not stated)	hDAT+cocaine 3.2 (no result: D1 mod, JNK3 blocker, ROCK2 blocker, PKA inh)
CC(=O)n1cc([C@H]2C=C(C(=O)N3CCN(Cc4ccc5c(c4)OCO5)CC3)O[C@@H](OCCCCO)C2)c2ccccc21	hDAT+cocaine 2.5 (no result: D1 mod, JNK3 blocker, ROCK2 blocker, PKA inh)
O=C(Nc1ccc(S(=O)(=O)N2CCc3ccccc32)cc1)c1ccco1	D1 mod -4.9
Cc1cc(Cl)cc2c1NC(=O)[C@]21[C@@H]2C(=O)N(Cc3ccccc3)C(=O)[C@@H]2[C@@H]2CCCN21	hDAT+cocaine 3.7
CC(C)CCN1CC(C(=O)N2CCN(c3ccc(F)cc3)CC2)CC1=O (configuration not stated)	ROCK2 blocker 129
Fc1ccccc1N1CCN(c2ncnc3[nH]ncc23)CC1	PKA inh 28 (no result: hDAT+cocaine)
CCCc1cc(=O)n2c(nc3ccccc32)[nH]1	JNK3 blocker 28
CCO[C@@H]1OC(C(=O)N2CCN(Cc3ccc4c(c3)OCO4)CC2)=C[C@H](c2cn(C(C)=O)c3ccccc23)[C@H]1CCCO	hDAT+cocaine 2.1 (no result: D1 mod, JNK3 blocker, ROCK2 blocker, PKA inh)
CC1CCN(S(=O)(=O)c2ccc(Cl)cc2)CC1	none
CCCc1nnc(NC(=O)c2ccncc2)s1	none
Cc1ccc(OCC(=O)Nc2nnn(C)n2)c(C)c1	hDAT+cocaine -2.6
O=S1(=O)C=CC(Nc2ccccc2)C1 (configuration not stated)	none (no result: D1 mod, JNK3 blocker, ROCK2 blocker, PKA inh)
COc1ccccc1N1CCN(C(c2ccc(C)cc2)c2nnnn2C(C)C)CC1 (configuration not stated)	hDAT+cocaine 3.1
COc1ccc(-n2ncc3c(NCc4ccc5c(c4)OCO5)ncnc32)cc1	none
C=CCc1c(C)c(C#N)c2nc3ccccc3n2c1NCCN(C)C	hDAT+cocaine 2.7
C=CCOC(=O)C1=C[C@@H](c2coc3ccccc3c2=O)C[C@@H](OCCCCO)O1	hDAT+cocaine 2.8 (no result: D1 mod, JNK3 blocker, ROCK2 blocker, PKA inh)
NC(=O)C1=C[C@@H](c2coc3ccccc3c2=O)C[C@@H](OCCCCO)O1	none (no result: D1 mod, JNK3 blocker, ROCK2 blocker, PKA inh)
Cc1ccc(-n2c(Cn3nc(C(F)F)cc3C(F)F)n[nH]c2=S)cc1	none (no result: D1 mod, JNK3 blocker, ROCK2 blocker, PKA inh)
CCOC(=O)Cc1cnc(NC(=O)NC(C(=O)OCC)(c2ccccc2)C(F)(F)F)s1 (configuration not stated)	none
CC(=O)c1sc(NC(=O)C(C)(C)C)nc1C	none (no result: D1 mod, JNK3 blocker, ROCK2 blocker, PKA inh)
COC(=O)c1sccc1NC(=O)CSc1nnnn1-c1ccccc1C	none (no result: D1 mod, JNK3 blocker, ROCK2 blocker, PKA inh)
O=C(Nc1ccncc1)Nc1ccc(F)cc1F	ROCK2 blocker 23
CCCC(=O)NC(=S)Nc1c(C)cc(Br)cc1C	none (no result: D1 mod, JNK3 blocker, ROCK2 blocker, PKA inh)
CC(C)Cc1nc2n[nH]c(N)c2c2c1CCCC2	none (no result: D1 mod, JNK3 blocker, ROCK2 blocker, PKA inh)
CCC1=C(OC(=O)N(CC)CC)N2C(=O)OC(=NCCc3c[nH]c4ccccc34)[C@]2(C)[C@H]2C1=CC[C@H]1C(=O)N(C)C(=O)[C@H]12	none (no result: D1 mod, JNK3 blocker, ROCK2 blocker, PKA inh)
COc1ccc(C2CC(=O)c3cnc(NC(=O)c4ccccc4)nc3C2)c(OC)c1 (configuration not stated)	none
CC(C)(C)C1CCc2onc(C(=O)Nc3cccc(O)c3)c2C1 (configuration not stated)	none (no result: D1 mod, JNK3 blocker, ROCK2 blocker, PKA inh)
CC(C)(C)c1ccc(C(=O)CCCSC2=C(C#N)C(c3ccco3)C3=C(CCCC3=O)N2)cc1 (configuration not stated)	none
N#CC1=C(SCC(=O)c2ccccc2)NC2=C(C(=O)CCC2)C1c1ccco1 (configuration not stated)	JNK3 blocker 58 (no result: D1 mod, hDAT+cocaine)
COCCN1C(=O)C(=O)/C(=C(/O)c2ccc(OCC(C)C)cc2)C1c1cccnc1 (configuration not stated)	none (no result: hDAT+cocaine)
CCOC(=O)C(C)Sc1nc2c(c(=O)[nH]c(=O)n2C)n1CCc1ccccc1 (configuration not stated)	D1 mod 5.6
O=C(c1cc(Cl)cc(Cl)c1)N1CCOCC1	none
COc1ccc(-c2[nH]ncc2/C=C(/C#N)C(=O)NC2CCCCCC2)cc1	hDAT+cocaine 2.8 (no result: D1 mod, JNK3 blocker, ROCK2 blocker, PKA inh)
COCCn1c(C)cc(C(=O)COC(=O)C23CC4CC(CC(O)(C4)C2)C3)c1C	D1 mod -4.6
O=C(NCCCN1CCc2ccccc2C1)Nc1ccc(Cl)cc1	hDAT+cocaine -2.5 (no result: D1 mod, JNK3 blocker, ROCK2 blocker, PKA inh)
COc1ccc(CCNC(=O)COc2ccc(S(=O)(=O)NC(C)C)cc2Cl)cc1OC	none (no result: D1 mod, JNK3 blocker, ROCK2 blocker, PKA inh)
NC(=O)CN1CCN(c2ccccc2F)CC1	none
COc1ccc(NC(=O)NCCN2CCc3ccccc3C2)cc1	none
CCSc1ccc2nnc(-c3ccc(F)cc3)n2n1	none
CCN1CCN(Cc2ccccc2NC(=O)Nc2ccc(C)cc2)CC1	none
CCOC(=O)Cn1cc(C=O)c2ccccc21	hDAT+cocaine -10 (no result: D1 mod, JNK3 blocker, ROCK2 blocker, PKA inh)
O=C(Cn1cnc2ccccc2c1=O)Nc1ccc(-c2nnc3n2CCCCC3)cc1	JNK3 blocker 30
COC(=O)c1c(CSc2ccc(C)c(C)c2)noc1C(=O)NCc1ccc(OC)cc1	none (no result: D1 mod, JNK3 blocker, ROCK2 blocker, PKA inh)
CCCCOC(=O)CSc1nc2c(c(=O)[nH]c(=O)n2C)n1C/C=C(\C)Cl	none
COc1ccc(-c2ccncc2)cc1OC	none (no result: D1 mod, JNK3 blocker, ROCK2 blocker, PKA inh)
CC(C)Nc1nc(NC(C)C)nc(N(C#N)CCOc2ccc(Cl)cc2Cl)n1	none (no result: D1 mod, JNK3 blocker, ROCK2 blocker, PKA inh)
CC1=C(C)CS(=O)N(S(=O)(=O)c2ccc(Cl)cc2)C1 (configuration not stated)	JNK3 blocker 20
CCCCCn1c(SCC(=O)OCC)nc2cc(C(=O)N3CCC(C(N)=O)CC3)ccc2c1=O	none (no result: D1 mod, JNK3 blocker, ROCK2 blocker, PKA inh)
COc1ccccc1NC(NC(=O)c1ccco1)C(=O)c1ccccc1 (configuration not stated)	hDAT+cocaine 35 (no result: D1 mod)
c1csc(-c2ncc3ccccn23)c1	D1 mod -3.8
C/C(Cl)=C/Cn1c(SCC(C)C)nc2c1c(=O)[nH]c(=O)n2C	D1 mod 14
Nc1nncn1C(=O)c1cccs1	hDAT+cocaine 2.8
